Measurements as given in PubChem BioAssay (Tox21).
A number with no mark means an inactive call. Results filed as inconclusive are left out. Where a call stands in place of a potency, no number is given. The source made the active and inactive calls. Unless noted, the call rests on the fitted dose curve.

Key:
[1] = Nuclear factor erythroid 2-related factor 2/antioxidant responsive element (Nrf2/ARE) small molecule agonists: qHTS cell viability counter screen in human keratinocytes (AID 1919968; active means well fitted curve in the direction sought with a large enough effect in the repeat runs; an effect the other way counts as inactive or inconclusive; further: nearly all actives have a fitted effect of over 55% in size; further: potency means the concentration at half of the fitted maximal effect)
Summary of the method: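 After a 5 h attachment period, ARE-reporter keratinocytes were dosed with compounds in DMSO and then cultured 23 h at 37 C. Cell viability came from CellTiter-Fluor signal read after a further 1 h.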

[2] = Nuclear factor erythroid 2-related factor 2/antioxidant responsive element (Nrf2/ARE) small molecule agonists: luciferase reporter gene qHTS assay in human keratinocytes (AID 1919969); further: nearly all actives have a fitted effect of over 35% in size; further: potency means the concentration at half of the fitted maximal effect
[3] = target: Gonadotropin-releasing hormone receptor (Homo sapiens) (UniProt P30968); test: Human gonadotropin-releasing hormone receptor (GnRHR) small molecule agonists, calcium flux assay in GnRHR-HEK293 cells (AID 1920063); further: nearly all actives have a fitted effect of over 35% in size; further: potency means the concentration at half of the fitted maximal effect
Chain of Gonadotropin-releasing hormone receptor (Homo sapiens) (P30968 whole entry, looked up): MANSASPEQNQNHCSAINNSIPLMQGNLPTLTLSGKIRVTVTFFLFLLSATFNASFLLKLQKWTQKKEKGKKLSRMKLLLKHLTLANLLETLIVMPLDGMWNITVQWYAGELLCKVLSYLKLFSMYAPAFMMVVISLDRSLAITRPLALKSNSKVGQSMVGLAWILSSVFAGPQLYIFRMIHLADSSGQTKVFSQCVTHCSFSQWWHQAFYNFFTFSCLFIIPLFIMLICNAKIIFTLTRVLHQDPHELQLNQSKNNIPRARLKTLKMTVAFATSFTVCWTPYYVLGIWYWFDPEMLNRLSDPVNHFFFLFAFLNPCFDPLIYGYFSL
Summary of the method: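 We seeded human GnRHR-expressing HEK293 cells for 18 hours, loaded them with calcium dye for an hour at 37 C, added test compounds, and recorded fluorescence intensity kinetically for three minutes.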

[4] = target: KiSS-1 receptor (Homo sapiens) (UniProt Q969F8); test: Human kisspeptin (KISS1R) small molecule agonists, calcium flux assay in KISS1R-HEK293 cells (AID 1920064; active means well fitted curve in the direction sought with a large enough effect in the repeat runs; an effect the other way counts as inactive or inconclusive; further: potency means the concentration at half of the fitted maximal effect)
Chain of KiSS-1 receptor (Homo sapiens) (Q969F8 whole entry, looked up): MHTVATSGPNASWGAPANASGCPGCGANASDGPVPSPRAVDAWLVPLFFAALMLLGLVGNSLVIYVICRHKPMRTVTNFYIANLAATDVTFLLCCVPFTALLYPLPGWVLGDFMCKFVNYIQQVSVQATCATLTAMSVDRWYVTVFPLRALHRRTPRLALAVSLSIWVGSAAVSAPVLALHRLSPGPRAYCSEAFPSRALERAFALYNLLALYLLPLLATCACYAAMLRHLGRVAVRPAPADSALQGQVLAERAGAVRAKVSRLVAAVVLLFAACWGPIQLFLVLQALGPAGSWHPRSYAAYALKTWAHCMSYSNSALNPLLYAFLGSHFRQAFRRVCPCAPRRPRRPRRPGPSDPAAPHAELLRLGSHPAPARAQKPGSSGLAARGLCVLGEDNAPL
Summary of the method: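 Kinetic calcium assay, 1 s sampling over 3 min at Ex/Em 480/540, in HEK293 cells engineered with human KISS1R; compounds delivered in DMSO after 1 h dye loading.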

[5] = G protein-coupled receptor (GPCR) small molecule agonists, calcium flux assay: HEK293 wild type cell line counter screen (AID 1920065); further: potency means the concentration at half of the fitted maximal effect
Summary of the method: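 Calcium-sensitive dye, loaded 1 h at 37 C into cells cultured 18 h, reports compound-evoked calcium release as fluorescence (Ex/Em 480/540), measured over 3 min. Agonist mode; 15-point titrations, triplicate.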

[6] = p53 small molecule agonists, cell-based qHTS assay with human liver microsomes (AID 1963577);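 further: p53 response element beta-lactamase reporter cells with liver microsomes plus NADPH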
Summary of the method: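 Metabolically competent format: test substances, human liver microsomes and NADPH (both 0.5 mg/mL final) incubated with p53RE-bla cells 16 h at 37 C. Beta-lactamase reporter signal then quantified by fluorescence.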

[7] = p53 small molecule agonists, cell-based qHTS assay with rat liver microsomes (AID 1963578)
Summary of the method: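 Each plate received p53RE-bla cells, then compound, then rat liver microsomes and NADPH (both 0.5 mg/mL final). Plates were held 16 h at 37 C, and beta-lactamase activity was detected with LiveBLAzer over 2 h.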

[8] = p53 small molecule agonists, cell-based qHTS assay with human liver microsomes: qHTS cell viability counter screen (AID 1963579); further: nearly all actives have a fitted effect of over 45% in size; further: potency means the concentration at half of the fitted maximal effect
Summary of the method: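 Tox21 library compounds, delivered from DMSO stocks, were tested on p53RE-bla cells together with 0.5 mg/mL human liver microsomes and 0.5 mg/mL NADPH (final) over 16 h at 37 C; CellTiter-Glo luminescence served as the cytotoxicity measure.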

[9] = p53 small molecule agonists, cell-based qHTS assay with rat liver microsomes: qHTS cell viability counter screen (AID 1963580); further: nearly all actives have a fitted effect of over 45% in size; further: potency means the concentration at half of the fitted maximal effect
Summary of the method: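 In HCT-116 cells carrying a p53 response element-bla reporter, compounds were metabolically activated in situ by rat liver microsomes with NADPH over 16 h. Cell ATP content then served as the cytotoxicity measure.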

[10] = p53 small molecule agonists, cell-based qHTS assay (AID 1963582; active means well fitted activation curve with a large enough effect in the signal ratio in the repeat runs, not every such curve was filed as active; the % refers to the signal ratio)
Summary of the method: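 In this cell-based concentration-response screen, a p53 response element drives beta-lactamase; cells received DMSO-borne compounds after 5 h culture and were incubated a further 16 h before FRET substrate development.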

[11] = target: 5-hydroxytryptamine receptor 2A (Homo sapiens) (UniProt P28223); test: 5-hydroxytryptamine receptor 2A (HTR2A) small molecule antagonists, cell-based qHTS assay (AID 1963586); further: nearly all actives have a fitted effect of over 45% in size; further: potency means the concentration at half of the fitted maximal effect
Chain of 5-hydroxytryptamine receptor 2A (Homo sapiens) (P28223 whole entry, looked up): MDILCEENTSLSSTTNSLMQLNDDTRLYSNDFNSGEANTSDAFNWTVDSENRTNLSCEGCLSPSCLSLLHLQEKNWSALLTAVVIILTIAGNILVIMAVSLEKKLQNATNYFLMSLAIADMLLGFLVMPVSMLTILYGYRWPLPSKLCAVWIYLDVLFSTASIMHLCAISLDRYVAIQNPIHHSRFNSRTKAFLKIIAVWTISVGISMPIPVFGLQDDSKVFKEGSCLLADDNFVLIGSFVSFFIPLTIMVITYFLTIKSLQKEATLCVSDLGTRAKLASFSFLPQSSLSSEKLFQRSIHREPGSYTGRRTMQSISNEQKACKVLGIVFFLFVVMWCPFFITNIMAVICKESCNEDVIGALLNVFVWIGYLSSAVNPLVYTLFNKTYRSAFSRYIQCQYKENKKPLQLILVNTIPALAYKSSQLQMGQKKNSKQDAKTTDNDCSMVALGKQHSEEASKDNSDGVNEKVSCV
Summary of the method: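 Antagonist-mode intracellular calcium assay: DOI (4 nM) added after 5 min compound pre-incubation at room temperature to dye-loaded HTR2A-CHO cells. Fluorescence followed for 3 min, sampled every second.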

[12] = target: 5-hydroxytryptamine receptor 2A (Homo sapiens) (UniProt P28223); test: 5-hydroxytryptamine receptor 2A (HTR2A) small molecule agonists, cell-based qHTS assay (AID 1963587); further: nearly all actives have a fitted effect of over 30% in size
Summary of the method: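 HTR2A-CHO cells, plated 18 h at 37 C/5% CO2, dye-loaded 1 h at 37 C; compounds in DMSO added by pin tool (agonist mode). Intracellular calcium flux read as kinetic fluorescence on FDSS over 2 min at 1 s intervals.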

[13] = target: Muscarinic acetylcholine receptor M1 (Homo sapiens) (UniProt P11229); test: Cholinergic receptor muscarinic 1 (CHRM1) small molecule antagonists, cell-based qHTS assay (AID 1963588); further: nearly all actives have a fitted effect of over 40% in size
Chain of Muscarinic acetylcholine receptor M1 (Homo sapiens) (P11229 whole entry, looked up): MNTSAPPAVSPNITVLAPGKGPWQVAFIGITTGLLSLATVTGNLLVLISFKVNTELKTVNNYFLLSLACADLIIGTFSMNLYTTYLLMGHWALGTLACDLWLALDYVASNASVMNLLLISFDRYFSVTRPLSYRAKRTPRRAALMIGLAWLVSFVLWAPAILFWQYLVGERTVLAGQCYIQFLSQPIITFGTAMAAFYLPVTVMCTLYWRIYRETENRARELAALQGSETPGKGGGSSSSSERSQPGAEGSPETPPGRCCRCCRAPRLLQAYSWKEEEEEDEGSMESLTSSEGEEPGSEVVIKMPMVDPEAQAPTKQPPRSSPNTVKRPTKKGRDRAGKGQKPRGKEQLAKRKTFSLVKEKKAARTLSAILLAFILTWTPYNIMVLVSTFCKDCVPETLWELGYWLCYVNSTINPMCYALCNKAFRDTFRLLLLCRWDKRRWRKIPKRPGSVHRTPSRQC
Summary of the method: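 CHRM1-CHO calcium-flux assay, antagonist mode. Cells were seeded 18 h, dye-loaded 1 h at 37 C and given compound for 5 min at RT, then acetylcholine was added at 50nM. FDSS fluorescence was read 3 min; 15 concentrations, three runs.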

[14] = target: Muscarinic acetylcholine receptor M1 (Homo sapiens) (UniProt P11229); test: Cholinergic receptor muscarinic 1 (CHRM1) small molecule agonists, cell-based qHTS assay (AID 1963589); further: nearly all actives have a fitted effect of over 35% in size
Summary of the method: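 Measures agonist-induced intracellular calcium rise. Stable human CHRM1 CHO line, 1 h dye load at 37 C, compounds from DMSO, kinetic fluorescence read.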

[15] = cAMP Responsive Elements (CRE) small molecule agonists, cell-based qHTS assay (AID 1963590)
Summary of the method: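 A CRE-responsive beta-lactamase reporter in HEK 293T cells was used. Treatment ran 3 h at 37 C; detection used LiveBLAzer B/G FRET substrate for 2 h at room temperature.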

[16] = target: D(2) dopamine receptor (Homo sapiens) (UniProt P14416); test: Dopamine D2 receptor (DRD2) small molecule agonists, cell-based qHTS assay (AID 1963594); further: nearly all actives have a fitted effect of over 35% in size; further: potency means the concentration at half of the fitted maximal effect
Chain of D(2) dopamine receptor (Homo sapiens) (P14416 whole entry, looked up): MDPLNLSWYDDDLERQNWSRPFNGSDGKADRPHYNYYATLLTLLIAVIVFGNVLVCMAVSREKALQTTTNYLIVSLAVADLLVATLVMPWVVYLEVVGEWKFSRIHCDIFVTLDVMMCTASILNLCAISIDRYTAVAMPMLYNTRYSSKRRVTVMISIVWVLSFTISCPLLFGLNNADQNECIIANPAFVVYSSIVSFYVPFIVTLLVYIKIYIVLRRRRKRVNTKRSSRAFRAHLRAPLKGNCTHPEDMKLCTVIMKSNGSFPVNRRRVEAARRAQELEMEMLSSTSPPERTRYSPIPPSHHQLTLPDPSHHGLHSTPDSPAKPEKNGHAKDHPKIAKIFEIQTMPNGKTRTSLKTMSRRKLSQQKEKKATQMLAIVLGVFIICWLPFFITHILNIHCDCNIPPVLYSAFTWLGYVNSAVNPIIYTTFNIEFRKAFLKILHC
Summary of the method: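 HEK293 cells stably expressing DRD2 were cultured 24 h at 37 C, then given Ro20-1724 (0.1 mM final) and compounds for 10 min at room temperature. NKH477 (200nM) was then added for 30 min. cAMP was read by HTRF.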

[17] = target: D(2) dopamine receptor (Homo sapiens) (UniProt P14416); test: Dopamine D2 receptor (DRD2) small molecule antagonists, cell-based qHTS assay (AID 1963595; active means well fitted inhibition curve with a large enough effect in the signal ratio in the repeat runs, with a control signal flat; the % refers to the signal ratio; further: potency means the concentration at half of the fitted maximal effect)
Summary of the method: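 Antagonism was scored as restored cAMP in HEK293-DRD2 cells. These cells were stimulated with 200 nM NKH477 and 12 nM quinpirole for 30 min at room temperature, in the presence of 0.1 mM Ro20-1724.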

[18] = target: Beta-2 adrenergic receptor (Homo sapiens) (UniProt P07550); test: Adrenergic beta2 receptor (ADRB2) small molecule antagonists, cell-based qHTS assay (AID 1963592); further: nearly all actives have a fitted effect of over 50% in size; further: potency means the concentration at half of the fitted maximal effect
Chain of Beta-2 adrenergic receptor (Homo sapiens) (P07550 whole entry, looked up): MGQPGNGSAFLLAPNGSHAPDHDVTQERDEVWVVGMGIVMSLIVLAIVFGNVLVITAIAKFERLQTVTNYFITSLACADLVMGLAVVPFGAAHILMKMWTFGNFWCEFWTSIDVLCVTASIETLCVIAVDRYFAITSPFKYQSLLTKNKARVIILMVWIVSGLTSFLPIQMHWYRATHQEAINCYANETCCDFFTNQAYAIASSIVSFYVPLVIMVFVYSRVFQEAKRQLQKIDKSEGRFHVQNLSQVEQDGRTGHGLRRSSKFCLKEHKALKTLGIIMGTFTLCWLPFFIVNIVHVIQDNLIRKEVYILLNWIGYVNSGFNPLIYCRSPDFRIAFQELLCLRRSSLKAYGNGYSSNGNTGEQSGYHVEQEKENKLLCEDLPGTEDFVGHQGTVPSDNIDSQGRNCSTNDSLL
Summary of the method: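 Cells (CHO, stable ADRB2 overexpression) incubated 18-20hr at 37C; compounds added from DMSO; agonist mix (1nM isoproterenol, 100uM IBMX, 25uM Ro-20-1724) added; 0.5hr RT; d2-cAMP and anti-cAMP-cryptate added; 1hr RT; 665/615 nm read.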

[19] = cAMP Responsive Elements (CRE) small molecule antagonists, cell-based qHTS assay (AID 1963591; active means well fitted inhibition curve with a large enough effect in the signal ratio in the repeat runs, not every such curve was filed as active; the % refers to the signal ratio)
Summary of the method: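 HEK293T cells carrying a CRE-driven beta-lactamase reporter receive compound and NKH477 (0.25 uM final) for 3 h. Fluorescence from LiveBLAzer B/G FRET substrate is read after 2 h at room temperature.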

[20] = p53 small molecule agonists, cell-based qHTS assay: qHTS cell viability counter screen (AID 1963581); further: nearly all actives have a fitted effect of over 45% in size; further: potency means the concentration at half of the fitted maximal effect
Summary of the method: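 Following 5 h attachment, HCT-116 p53RE-bla cells took up compound for 16 h at 37 C; the reporter was read with B/G FRET substrate (2 h RT), and viability then via CellTiter-Glo ATP luminescence.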

Row | SMILES | Potency [1] | Potency [2] | Potency [3] | Potency [4] | Potency [5] | Potency [6] | Potency [7] | Potency [8] | Potency [9] | Potency [10] | Potency [11] | Potency [12] | Potency [13] | Potency [14] | Potency [15] | Potency [16] | Potency [17] | Potency [18] | Potency [19] | Potency [20]
1 | CN1C[C@@H](NS(=O)(=O)N(C)C)C[C@@H]2c3cccc4c3c(cn4C)C[C@H]21 | inactive | inactive | inactive | inactive | inactive | inactive | inactive | inactive | inactive | inactive | 0.13 µM (active) | inactive | inactive | inactive | inactive | 3.76 µM (active) | 1.19 µM (active) | – | – | –
2 | CC#C[C@]1(O)CC[C@H]2[C@@H]3C[C@H](C)C4=CC(=O)CC[C@]4(C)[C@H]3CC[C@@]21C | inactive | inactive | inactive | inactive | inactive | inactive | inactive | inactive | inactive | inactive | – | inactive | inactive | inactive | – | inactive | inactive | inactive | – | –
3 | N#Cc1c(Cl)cccc1Cl | inactive | inactive | inactive | inactive | inactive | inactive | inactive | inactive | inactive | – | – | inactive | – | inactive | inactive | inactive | – | – | inactive | –
4 | N#CNC#N | inactive | inactive | inactive | inactive | inactive | inactive | inactive | inactive | inactive | inactive | inactive | inactive | inactive | inactive | inactive | inactive | inactive | inactive | inactive | –
5 | CCc1cc(OC)c(C[C@H](C)N)cc1OC | inactive | inactive | inactive | inactive | inactive | inactive | inactive | inactive | inactive | inactive | inactive | – | inactive | inactive | inactive | – | inactive | – | inactive | –
6 | CCOc1ccc(C(C)(C)COCc2cccc(Oc3ccccc3)c2)cc1 | inactive | inactive | inactive | inactive | inactive | inactive | inactive | inactive | inactive | – | inactive | inactive | inactive | inactive | inactive | – | – | inactive | inactive | –
7 | CN=CNc1ccc(C)cc1C | inactive | inactive | inactive | inactive | inactive | inactive | inactive | inactive | inactive | inactive | inactive | inactive | inactive | inactive | – | inactive | – | inactive | inactive | –
8 | CCC(C(N)=O)N1CCCC1=O (stereo not given) | inactive | inactive | inactive | inactive | inactive | inactive | inactive | inactive | inactive | – | inactive | inactive | inactive | inactive | inactive | inactive | inactive | inactive | inactive | –
9 | C[N+](C)(C)CCOC(=O)C(O)(c1ccccc1)c1ccccc1 | inactive | inactive | inactive | inactive | inactive | inactive | inactive | inactive | inactive | – | inactive | inactive | – | inactive | inactive | inactive | inactive | inactive | inactive | –
10 | Cl/C=C\Cl | inactive | inactive | inactive | inactive | inactive | inactive | inactive | inactive | inactive | – | inactive | inactive | inactive | inactive | – | inactive | inactive | inactive | inactive | –
11 | C[C@@H]1CC[C@@]2(OC1)O[C@H]1[C@@H](O)[C@H]3[C@@H]4CC[C@H]5C[C@@H](O[C@@H]6O[C@H](CO)[C@H](O[C@@H]7O[C@H](CO)[C@@H](O)[C@H](O[C@@H]8OC[C@@H](O)[C@H](O)[C@H]8O)[C@H]7O[C@@H]7O[C@H](CO)[C@@H](O)[C@H](O[C@@H]8O[C@H](CO)[C@@H](O)[C@H](O)[C@H]8O)[C@H]7O)[C@H](O)[C@H]6O)[C@H](O)C[C@]5(C)[C@H]4CC[C@]3(C)[C@H]1[C@@H]2C | 8.17 µM (active) | inactive | 0.735 µM (active) | 23.2 µM (active) | 41.3 µM (active) | inactive | inactive | 13.7 µM (active) | 13.7 µM (active) | – | – | – | – | – | – | 51.5 µM (active) | 2.3 µM (active) | 64.9 µM (active) | inactive | 13.7 µM (active)
12 | Nc1nc(N)nc(N)n1 | inactive | inactive | inactive | inactive | inactive | inactive | inactive | inactive | inactive | inactive | – | inactive | inactive | inactive | inactive | inactive | inactive | inactive | inactive | –
13 | CN(C)CCc1c[nH]c2cccc(O)c12 | inactive | 67.9 µM (active) | inactive | inactive | inactive | inactive | inactive | inactive | inactive | inactive | – | – | inactive | inactive | inactive | – | – | – | inactive | –
14 | COc1ccc(OC)c(C=O)c1 | inactive | inactive | inactive | inactive | inactive | inactive | inactive | inactive | inactive | – | inactive | inactive | inactive | inactive | inactive | inactive | inactive | inactive | inactive | –
15 | COC1=CC(=O)O[C@@H](/C=C/c2ccc3c(c2)OCO3)C1 | inactive | inactive | inactive | inactive | inactive | inactive | inactive | inactive | inactive | – | – | inactive | inactive | – | – | inactive | – | inactive | – | inactive
